Reference: the supplement of paper PMC3334620
Whole data set: some 33,000 sequences, median “E-score (-0.5 to 0.5)” near -0.036, cut for the highest 2% near 0.37. This excerpt belongs to a sample that is enriched for the highest values.

Target: T1, Yer064c (UniProt P40041)
T1 sequence: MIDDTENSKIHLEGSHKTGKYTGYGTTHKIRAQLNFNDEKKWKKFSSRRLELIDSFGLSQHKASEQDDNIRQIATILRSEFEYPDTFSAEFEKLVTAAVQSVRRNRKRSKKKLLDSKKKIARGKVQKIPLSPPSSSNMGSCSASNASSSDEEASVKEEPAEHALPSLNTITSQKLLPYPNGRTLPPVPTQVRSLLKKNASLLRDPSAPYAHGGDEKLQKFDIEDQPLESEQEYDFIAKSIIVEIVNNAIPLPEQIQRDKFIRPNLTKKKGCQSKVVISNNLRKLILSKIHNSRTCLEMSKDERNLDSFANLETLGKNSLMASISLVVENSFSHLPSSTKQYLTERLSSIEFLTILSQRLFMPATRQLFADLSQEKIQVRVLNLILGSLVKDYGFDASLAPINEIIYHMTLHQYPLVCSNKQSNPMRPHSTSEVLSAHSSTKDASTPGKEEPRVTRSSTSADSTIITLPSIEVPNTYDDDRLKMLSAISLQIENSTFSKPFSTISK
Assay: PBM E-score (8-mer binding enrichment) (E-score (-0.5 to 0.5)); higher = stronger / more preferred TF binding
Details: protein concentration: 200 nM; construct: GST-full length
Method in brief: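 Universal all-10-mer Agilent arrays, fresh or stripped once, were converted to double-stranded form by primer extension. GST-tagged yeast transcription factors from PURExpress in vitro transcription/translation, full-length or DNA-binding domain only, were applied at about 100-200 nM and detected with fluorescent anti-GST. After masliner normalisation, the Universal PBM Analysis Suite scored each ungapped eight-base word together with its reverse complement by E-score.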

Row | Sequence | PBM E-score
1 | GAACTAAC | -0.0243
2 | AGAGTCGC | 0.396
3 | AACAGCAG | -0.26
4 | AATCACCG | 0.42
5 | GAGAGTCA | 0.481
6 | CGTAGTCA | 0.483
7 | CCTGATTA | 0.344
8 | ACAAGACA | -0.114
9 | GAGTCTCC | 0.419
10 | GCCACTCC | -0.128
11 | GATCACCC | 0.00825
12 | ACTCGTAT | 0.107
13 | GGCAGTGA | 0.0347
14 | AGTCATGA | 0.485
15 | TAGATGAA | 0.00973
16 | GTCACGAA | 0.106
17 | AGTCAGAC | 0.436
18 | GGCCTGAC | 0.109
19 | CAGTACTC | 0.24
20 | ATTCAGTG | 0.214
21 | ACTCATGC | 0.378
22 | ATGTCAGC | -0.0283
23 | CAATCACA | 0.346
24 | AACTCTGA | 0.186
25 | CATCAGGA | -0.0161

Row | Sequence | PBM E-score
26 | CTGCATTC | -0.0186
27 | CTTTGTAA | 0.173
28 | ATAATCAT | 0.45
29 | ACTCAGAT | 0.339
30 | AGAATCAG | 0.325
31 | ACACACGG | 0.0742
32 | TACGCATA | -0.0887
33 | CCAAGCTC | -0.22
34 | CCGTACAG | -0.123
35 | ATCGTCAA | 0.0919
36 | CCGTACGA | -0.0292
37 | GTGGGTTA | 0.103
38 | ATAATCTC | 0.137
39 | AATCTTCT | 0.201
40 | AAGAGTCG | 0.423
41 | AGGAATCC | -0.0672
42 | GACTCATA | 0.477
43 | AGCGACTA | 0.391
44 | CGACTCAA | 0.474
45 | AATCATTG | 0.43
46 | AATTCCCC | -0.128
47 | CGGTAGAG | -0.118
48 | CACTCAGA | 0.0961
49 | ACTGACTG | 0.306
50 | AGTGACCC | -0.0592

Row | Sequence | PBM E-score
51 | CACTCCCA | 0.0058
52 | CGGACTAC | 0.248
53 | GGAATCAC | 0.418
54 | GGACTCAC | 0.43
55 | TTAATCAA | 0.371
56 | GTATTGTA | -0.0603
57 | ATGCGGCG | -0.174
58 | ACCTGGCA | -0.145
59 | ACTAATCG | 0.226
60 | AGGTCACT | 0.0701
61 | ATCGTCAT | 0.0309
62 | ACGGAGAT | 0.0115
63 | CCTGAGGA | 0.00765
64 | ATTCCATA | -0.0291
65 | AGATAGTC | 0.403
66 | ATGGCTCA | 0.422
67 | CGGAGTCC | 0.307
68 | AGTCTTAC | 0.415
69 | ACGCCATC | -0.136
70 | GAAAGTCC | -0.215
71 | ATCAAATC | 0.21
72 | AACGAGTC | 0.42
73 | AGAAGACC | -0.209
74 | AGTGACAA | 0.0598
75 | ACTACTCT | 0.239

Row | Sequence | PBM E-score
76 | CCGGAGGC | -0.154
77 | GGGGTGGA | -0.205
78 | ACATGACT | 0.48
79 | AAGACTAA | 0.442
80 | AATTCATA | 0.0256
81 | GGAACTTA | -0.0956
82 | AATGCTCA | 0.0674
83 | CGGGTAAC | -0.0478
84 | ACAGTCTC | 0.146
85 | ACATCACA | -0.0462
86 | TAGTCGCA | 0.412
87 | GACTATAC | 0.413
88 | CTAGTCTC | 0.278
89 | AGCCCCCT | -0.382
90 | ACAGGGCA | -0.128
91 | ACCGGAGA | -0.00273
92 | AACGACTC | 0.427
93 | TATTCAAA | 0.135
94 | GCGACTCC | 0.39
95 | GCTATGAC | 0.307
96 | GCTCGCAC | -0.24
97 | AGCAGAGC | -0.137
98 | AATCCAGC | -0.149
99 | TGATTCAA | 0.466
100 | AATCACGG | 0.322

Row | Sequence | PBM E-score
101 | ATTTGAGG | -0.0184
102 | CATAACCA | 0.071
103 | GGCCGTCA | -0.262
104 | AACTACTC | 0.199
105 | TGGACTAA | 0.348
106 | ACTCACGA | 0.388
107 | TATTCAGA | 0.0473
108 | CCCTCTGC | -0.226
109 | CGTCAACC | -0.225
110 | CTCGCGCA | -0.0489
111 | TGCCCCAA | 0.0126
112 | CTTCAGGA | 0.00919
113 | AAGCCAGC | -0.181
114 | CAGAGTGG | -0.106
115 | ATTCGAAG | 0.15
116 | CTCTCCAC | -0.0601
117 | CAGACTAA | 0.317
118 | CGACTCTC | 0.381
119 | ATGAAAGG | -0.0528
120 | CTTCCGCC | -0.183
121 | GAAGACCC | -0.0698
122 | CATCAGTC | 0.321
123 | GACTATTA | 0.379
124 | AAGGCTGT | -0.161
125 | AGCGGCGA | -0.0237

Row | Sequence | PBM E-score
126 | CAAGAGTA | 0.106
127 | TGATTGAA | 0.333
128 | TCGAGTAA | 0.11
129 | CCCACATA | 0.0317
130 | CATCACCG | 0.156
131 | CAACTAAC | 0.132
132 | GAGACATA | 0.334
133 | CAATCAAG | 0.212
134 | CACCTTGG | -0.142
135 | CCTCAGCA | -0.202
136 | AGCGACTG | 0.255
137 | TGGGCGAA | 0.0204
138 | ACCAGTCT | 0.0632
139 | TATAGTGA | 0.134
140 | AATCTTAC | 0.183
141 | ACATCTGG | -0.137
142 | GGTAGTAA | 0.0578
143 | GAGTCTGC | 0.312
144 | AGTGAGTG | 0.0771
145 | CCGCTTAC | 0.026
146 | TAGTGCGA | -0.0974
147 | CGACTACG | 0.337
148 | CGTCACGA | -0.0925
149 | CAGCAAGA | -0.11
150 | GTCACAAC | 0.213

Row | Sequence | PBM E-score
151 | CATCTACG | 0.104
152 | CGCGACCC | -0.0841
153 | CCCGACTC | 0.389
154 | GACTATCA | 0.394
155 | GCGTAGAC | -0.0194
156 | CATTCAAC | 0.0337
157 | GCGTCAAC | -0.156
158 | GCGAGTCC | 0.262
159 | AGGAGTCA | 0.486
160 | AAGTCGCC | 0.222
161 | AGGTGGAC | -0.133
162 | ATTTCATA | -0.0227
163 | GGTCGTAA | -0.0401
164 | ATGGCTTG | -0.159
165 | ACGACTAC | 0.415
166 | ATACAAGC | -0.123
167 | CACGTGAG | 0.0942
168 | CACTCAGC | -0.0645
169 | ACCATACA | -0.0449
170 | CACTCCGC | -0.0571
171 | ACTCACCG | 0.384
172 | ATCATGAT | 0.378
